# Hits are enriched below; roughly 17% of the tested compounds scored in any of these assays.
# TDP1 block: qHTS Assay for Inhibitors of Tyrosyl-DNA Phosphodiesterase (TDP1); Tyrosyl-DNA phosphodiesterase 1 (Homo sapiens), Q9NUW8; 0.28% of 350,000 active; recombinant TDP1, AlphaScreen DNA substrate cleavage; Potency, µM (titrated, usually from 130 µM), without a hit: top-dose activity change, negative = inhibition, usual class: inhibitors; also: % is scaled to controls: 0 for no effect and ±100 for the full control effect; nearly all actives have a fitted effect of over 40% in size
#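 AlphaScreen read-out: signal falls as enzyme removes the 3' tyrosine-FITC from a 5'-biotinylated DNA oligo (15 nM, 5 min, RT). Enzyme was E. coli-made recombinant Tdp1 at 1 nM, exposed to compound for 15 min beforehand; beads 10 ug/ml, 10 min.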
# TDP1 cell noCPT: qHTS for Inhibitors of human tyrosyl-DNA phosphodiesterase 1 (TDP1): qHTS in cells in absence of CPT; AID 686978, 2013; 15% of 420,000 active; Potency, µM (titrated, usually from 46.2 µM), inactives show top-dose activity change, negative = growth inhibition, actives largely listed as inhibitors; DT40 Tdp1-/- hTDP1 cells, no CPT, ATP luminescence, 48 h; also: % is scaled to controls: 0 for no effect and ±100 for the full control effect; nearly all actives have a fitted effect of over 55% in size
#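 DT40 Tdp1-/-;hTDP1 cells, no CPT (DMSO vehicle only), 400 cells/well; compounds pin-transferred; ≥48 hr, 37 °C; CellTiter-Glo 30 min RT dark, luminescence read.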
# ClpP mod: qHTS Assay for Activators of ClpP | 1.9% of 340,000 active | purified B. subtilis ClpP, FRET peptide cleavage, 20 min | Potency, µM (doses to about 57.5 µM), inactives show at the highest dose activity change, negative = active | ATP-dependent Clp protease proteolytic subunit (Bacillus subtilis (strain 168)), P80244; active = well fitted falling curve with a large enough effect; inconclusive = small, poorly fitted or top-dose-only effect; inactive = no such curve, though single readings can be large or run the other way; also: the source files actives as falling curves though it sought activators and does not explain the sign; nearly all actives have a fitted effect of over 65% in size
# Target sequence (P80244 whole entry, looked up): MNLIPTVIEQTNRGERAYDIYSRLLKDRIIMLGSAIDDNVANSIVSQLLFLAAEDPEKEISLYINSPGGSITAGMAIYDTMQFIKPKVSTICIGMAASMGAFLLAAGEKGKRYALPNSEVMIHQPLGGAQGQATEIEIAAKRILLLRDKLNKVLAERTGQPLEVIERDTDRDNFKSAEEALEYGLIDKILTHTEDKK
#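 Buffer: 100 mM Tris/HCl pH8, 100 mM KCl, 0.05% low protease BSA, 2.5% glycerol, 0.01% Tween-20. ClpP 10 microg/mL final; 20 min RT; delta FRET normalized to ADEP and DMSO controls.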
# DT40 TDP1 CPT: qHTS for Inhibitors of human tyrosyl-DNA phosphodiesterase 1 (TDP1): qHTS in cells in presence of CPT. 12% of 420,000 active. Potency, µM (series often up to 46.2 µM), inactives show at the highest dose activity change, negative = growth inhibition, most hits filed as inhibitors. AID 686979, 2013. chicken DT40 Tdp1-/-;hTDP1 cells + 20 nM CPT, ATP luminescence, 48 h; also: % is scaled to controls: 0 for no effect and ±100 for the full control effect; nearly all actives have a fitted effect of over 55% in size
#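 Cell growth measured by CellTiter-Glo luminescence after a minimum 48 h, 37 C compound exposure with 20 nM CPT in Tdp1-knockout DT40 cells stably expressing hTDP1, seeded 400/well; qHTS titration format.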
# Numbers without * were called inactive; ? = inconclusive; / = not tested or not shown; [ ] = remark or other dose. Unless noted, calls follow the shape of the dose curve; as a rule, active = well fitted curve in the direction sought with a large enough effect; inconclusive = small, poorly fitted or top-dose-only effect, or another doubt; inactive = no such curve, though single readings can be large; an effect the other way counts as inactive or inconclusive. Potency is read from the fitted curve at half-maximal effect.
SMILES,TDP1 block,TDP1 cell noCPT,ClpP mod,DT40 TDP1 CPT
C/C(=N\NC(=S)Nc1ccc(C)c(C)c1)c1ccc(N2CCOCC2)cc1,5.3%,5.8µM*,?,5.8µM*
O=C(Nc1ccccc1-c1nnc(SCc2ccccc2Cl)o1)c1ccccc1,-3.1%,?,20µM*,?
COc1cc2c(NC3CCN(C)CC3)nc(N3CCCN(C)CC3)nc2cc1OCCCC(C)C,/,1.12µM*,4.1%,1.12µM*
Cc1cc(C)nc(N2CCC(C(=O)Nc3ccc4c(c3)OCO4)CC2)n1,11.5%,9.2µM*,-6.2%,8.2µM*
CCn1c(=NC(=O)c2ccc(S(=O)(=O)N(C)C)cc2)sc2cccc(OC)c21,2.4%,-15.0%,-6.9%,-2.5%
C[N+]1(C)CCN(CC(O)(c2ccccc2)C2CCCCC2)CC1 (stereo not given),/,-14.7%,/,2.2%
C=CCn1c(=O)c2c3c(sc2n2c(Nc4ccccc4)nnc12)CCCC3,1.1%,10µM*,-2.4%,8.91µM*
CCOC(=O)c1c(C)[nH]c(C(=O)OCc2ccc(C)cc2)c1C,/,-4.5%,1.2%,-14.7%
Cc1ccc(-c2nnc(Nc3ccc(Cl)cc3)c3ccccc23)cc1S(=O)(=O)NCC1CCCO1 (stereo not given),/,20.6µM*,-14.1%,?
Cc1ccc(C)c(Cc2c(C)nc3c(C(=O)N4CCOCC4)cnn3c2C)c1,8.0%,22.4µM*,28.2µM*,15.8µM*
COc1ccc(CCCNC(=O)C2(C)Cc3c(-c4ccc(C(N)=O)cc4)ccnc3O2)cc1 (stereo not given),/,?,-5.6%,?
O=C(Nc1cccnc1)c1ccc2ccccc2c1O,/,13µM*,0.1%,-17.6%
COC(=O)c1ccccc1CCC(C)=O,-2.0%,16.4µM*,-0.1%,?
CC1(Cc2ccccc2F)C(=O)Nc2c(Cl)ccc(Cl)c21 (stereo not given),/,?,-2.3%,?
COCCNc1nc(-c2cc3ccccc3o2)cs1,1.1%,-3.7%,?,-7.4%
COc1ccccc1NC(=O)Cn1c(=O)n(CCc2ccccc2)c(=O)c2c3c(sc21)CN(C(C)=O)CC3,-2.0%,16.4µM*,-2.5%,16.4µM*
O=C(NCc1ccccc1Cl)c1ccc2sc([C@H]3C[C@H](O)[C@@H](CO)O3)nc2c1,/,?,-1.8%,?
Cn1c(CCCOc2ccc(Cl)cc2Cl)nnc1SCC(=O)Nc1nccs1,0.7%,?,-2.6%,23.1µM*
CCOC(=O)N1CCN(C(=O)CSCC(=O)Nc2nc(-c3ccc(-c4ccccc4)cc3)cs2)CC1,8.7%,3.26µM*,-8.9%,3.26µM*
O=[N+]([O-])c1ccc(NCCCNS(=O)(=O)c2ccccc2)c(Cl)c1,5.5%,16.4µM*,1.9%,?
Nc1[nH]c(C(=O)c2ccccc2)c(-c2ccncc2)c1C(=O)NCCc1c[nH]c2ccccc12,/,?,-0.5%,?
O=c1c2cccnc2[nH]c(=S)n1CCCN1CCN(c2ccccc2F)CC1,6.9%,?,-1.5%,?
O=c1c2ccccc2nnn1-c1ccc(Br)cc1,-5.2%,-7.7%,5.0%,0.8%
Cc1ccc(OCC(=O)Nc2cccc3ccccc23)c([N+](=O)[O-])n1,2.7%,?,-5.2%,?
CC1CCN(C(=O)C2CCCN2S(=O)(=O)c2ccc(Cl)cc2)CC1 (stereo not given),4.8%,-22.1%,-1.0%,-11.9%
SMILES,TDP1 block,TDP1 cell noCPT,ClpP mod,DT40 TDP1 CPT
CCOC(=O)C1CCCN(C(=O)C2CCN(S(=O)(=O)c3c(C)noc3/C=C/c3ccc(C)cc3)CC2)C1 (stereo not given),0.6%,?,?,18.4µM*
Cc1ccc2nc(Nc3ccccc3)c(/C=N/O)c(=O)n2c1,2.4%,6.51µM*,-2.2%,2.59µM*
NNC(=O)c1[nH]c2ccc(Cl)cc2c1-c1ccccc1,5.1%,20.6µM*,-0.9%,?
O=C(N/N=C/c1ccccn1)c1cccc(S(=O)(=O)Nc2ccccc2Cl)c1,7.4%,16.4µM*,?,16.4µM*
CC1CCc2sc(C(=O)N/N=C/c3ccc(O)cc3)cc2C1 (stereo not given),5.1%,?,-5.7%,?
Cc1cc(N/N=C/c2ccccc2)nc(NCc2ccccc2)n1,8.1%,2.59µM*,-0.5%,4.61µM*
COc1cc(OC)cc(C(=O)Nc2ccccc2C(=O)NC2CC2)c1,-0.5%,16.4µM*,22.4%,?
CC(Cc1ccccn1)NC(=O)c1ccc(OC2CCN(CCc3ccccc3)CC2)cc1 (stereo not given),1.9%,?,1.9%,18.4µM*
CCOc1ccc(NC(=O)Nc2cc(C(=O)O)ccc2N2CC3CC(C2)c2cccc(=O)n2C3)cc1 (stereo not given),-2.8%,32.0%,-1.3%,-17.1%
COc1ccc(N(C(=O)c2ccco2)C(C(=O)NC2CCCC2)c2ccncc2)cc1 (stereo not given),/,-15.5%,/,4.1%
COc1ccc(CNC(=O)C2CCN(S(=O)(=O)c3ccc4c(c3)C(C)(C)C(=O)N4C)CC2)cc1,/,?,-2.2%,-15.6%
Cc1nn(C)c(C)c1NC(=O)CCl,4.7%,?,/,37.8%
Cc1cc(C)n2nc(CNC(=O)c3ccccc3Cl)nc2n1,2.5%,-9.8%,0.0%,-16.9%
Cc1cc(C)c[n+](-c2[nH]c(=O)sc2/C=N/N=C(\[O-])c2cccnc2)c1,/,23.6%,-0.6%,-6.6%
COc1cc(NC(=O)c2cc(Cl)nnc2Cl)cc(OC)c1OC,0.0%,?,1.3%,?
Cc1ccc(Cn2c(C(C)Nc3nc(-c4ccc(F)cc4)cs3)nc3cc(C(=O)NCCCO)ccc32)cc1 (stereo not given),/,?,-1.7%,?
CCCN(CCC)CC(O)Cn1cc(/C=C/C(=O)c2ccc(C)cc2)c2ccccc21 (stereo not given),7.6%,20.6µM*,0.0%,?
Cc1cc(-c2ccnc(-n3ncc(C(=O)N4CCCCC4c4cccnc4)c3C3CC3)n2)c(C)s1 (stereo not given),/,-3.0%,/,8.4%[9.04 µM]
COc1cc2c(=O)c(C(=O)c3ccc(F)cc3)cn(Cc3cccc(F)c3)c2cc1OC,5.8%,16.4µM*,0.8%,20.6µM*
Cn1c(SCC(=O)c2ccc(-c3ccccc3)cc2)nnc1-c1ccco1,0.0%,25.9µM*,1.2%,-24.3%
CCCN1CCN(C(c2cc3cc(OCC)ccc3[nH]c2=O)c2nnnn2C2CCCCC2)CC1 (stereo not given),3.2%,?,28.2µM*,?

# Bioassay records from PubChem.
